Experimental data: PubChem BioAssay (EPA / NIEHS)
Results filed as inconclusive are left out. Active and inactive are the calls of the source. How the source made its calls: active means hit-call score of the fitted dose curve at least 0.9, where 1 is the maximum; inconclusive means response in the unintended direction; inactive means score below 0.9.

molecular target: human Retinoic Acid Receptor beta (RARb), RARB (gene 5915) (UniProt P10826); test: ATG_RARb_TRANS: Attagene TRANS-FACTORIAL HepG2 Assay for human Retinoic Acid Receptor beta (AID 2283004)
Sequence (P10826 whole entry, looked up): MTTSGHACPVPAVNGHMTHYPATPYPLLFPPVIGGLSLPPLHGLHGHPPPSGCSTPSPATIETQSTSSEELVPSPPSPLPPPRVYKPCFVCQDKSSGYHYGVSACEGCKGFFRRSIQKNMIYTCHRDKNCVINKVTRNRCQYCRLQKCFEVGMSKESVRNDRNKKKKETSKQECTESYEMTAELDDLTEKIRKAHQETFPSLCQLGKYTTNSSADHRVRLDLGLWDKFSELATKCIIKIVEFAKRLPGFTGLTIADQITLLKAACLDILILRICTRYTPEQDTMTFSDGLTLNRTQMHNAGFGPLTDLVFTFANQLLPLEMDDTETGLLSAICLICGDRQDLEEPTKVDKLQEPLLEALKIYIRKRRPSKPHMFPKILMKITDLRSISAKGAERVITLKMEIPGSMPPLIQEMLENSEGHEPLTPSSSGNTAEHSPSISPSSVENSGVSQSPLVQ
Procedure: ATG_TRANS is a cell-based, multiplexed-readout assay that uses HepG2, a human liver cell line, with measurements taken at 24 hours after chemical dosing in a 24-well plate.ATG_RARb_TRANS is one of 30 assay component(s) measured or calculated from the ATG_TRANS assay. It is designed to make measurements of mRNA induction, a form of inducible reporter, as detected with fluorescence intensity signals by Reverse transcription polymerase chain reaction (RT-PCR) and Capillary electrophoresis technology.Data from the assay component ATG_RARb_TRANS was analyzed into 1 assay endpoint. This assay endpoint, ATG_RARb_TRANS, was analyzed in the positive analysis fitting direction relative to DMSO as the negative control and baseline of activity. Using a type of inducible reporter, measures of mRNA for gain-of-signal activity can be used to understand the reporter gene at the transcription factor-level as they relate to the gene RARB. Furthermore, this assay endpoint can be referred to as a primary readout, because this assay has produced multiple assay endpoints where this one serves a reporter gene function. To generalize the intended target to other relatable targets, this assay endpoint is annotated to the nuclear receptor intended target family, where the subfamily is non-steroidal.
Human liver HepG2 cells are transiently transfected with multiple reporter transcription units (MRTUs) in 6-well plates using FuGene 6 reagent (Roche; 3 ml FuGene/1 mg DNA). The MRTU constructs are regulated by a cis-regulating element (promoter). […] A major difference between the CIS and TRANS system is that in CIS activities of endogenous TFs are measured, whereas the TRANS assay evaluates changes in activities of exogenous, chimeric NR-Gal4 proteins. […] At the end of 24 hour incubation, total RNA was isolated using TriZol reagent (Invitrogen). The isolated RNA is then reverse-transcribed using oligo(dT) primer and Mo-MLV reverse transcriptase (Invitrogen) with DNAse I (Ambion) treatment for 30 min. The one-tenth of the produced cDNA was amplified by PCR using Taq DNA polymerase (Invitrogen) and two reporter sequence-specific primers. The PCR products were fluorescently labeled by primer extension with 6-arboxyfluorescein (6-FAM) 5'-labeled reporter sequence-specific primer (2 min at 95 C, 20 s at 68 C and 10 min at 72 C) and these products were digested with 5U of HpaI (New England Biolabs) for 2h at 37 C. The fragments were purified using Qiaquick PCR columns (Qiagen), analyzed on an ABI 3130xL genetic analyzer (Applied Biosystems) with peak positions identified by using a set of X-rhodamine (ROX)-labeled MapMarker1000 molecular weight standards (BioVentures). The raw capillary electrophoresis data was processed using Attagraph software (Attagene).

Structure (SMILES) | outcome
COc1ccc(-c2ccccc2)cc1NNC(=O)OC(C)C | inactive
CCCCC(C#N)(Cn1cncn1)c1ccc(Cl)cc1 (stereo unspecified) | inactive
Cc1c(COC(=O)[C@@H]2[C@H](/C=C(\Cl)C(F)(F)F)C2(C)C)cccc1-c1ccccc1 | inactive
COCc1cnc(C2=NC(C)(C(C)C)C(=O)N2)c(C(=O)O)c1 (stereo unspecified) | inactive
CC(C)=CC1C(C(=O)OCc2coc(Cc3ccccc3)c2)C1(C)C (stereo unspecified) | inactive
CNC(=O)N(C)c1nnc(C(C)(C)C)s1 | inactive
CCOc1cc(C(C)(C)C)ccc1C1COC(c2c(F)cccc2F)=N1 (stereo unspecified) | inactive
CC1(C)C(C(=O)OC(C#N)c2cccc(Oc3ccccc3)c2)C1(C)C (stereo unspecified) | inactive
COP(=S)(OC)SCn1nnc2ccccc2c1=O | inactive
CCCC(=NOCC)C1=C(O)CC(CC(C)SCC)CC1=O (stereo unspecified) | inactive
Cc1ccc(N=CN(C)C=Nc2ccc(C)cc2C)c(C)c1 | inactive
C=C(C)CN(CC)c1c([N+](=O)[O-])cc(C(F)(F)F)cc1[N+](=O)[O-] | inactive
CCOc1nc(C(Cl)(Cl)Cl)ns1 | inactive
CS(=O)(=O)c1cc(C(F)(F)F)ccc1C(=O)c1cnoc1C1CC1 | inactive
CCNP(=S)(OC)O/C(C)=C/C(=O)OC(C)C (stereo unspecified) | inactive
O=c1n(Cl)c(=O)n(Cl)c(=O)n1Cl | inactive

Structure (SMILES) | outcome
CCSC(=O)N1CCCCCC1 | inactive
CC(C)Oc1cccc(NC(=O)c2ccccc2C(F)(F)F)c1 | inactive
COc1cc(Cl)c(OC)cc1Cl | inactive
COC(=O)c1c(C(F)F)nc(C(F)(F)F)c(C2=NCCS2)c1CC(C)C | inactive
CC1(C)CCC(=Cc2ccc(Cl)cc2)C1(O)Cn1cncn1 (stereo unspecified) | inactive
CCOP(=S)(OCC)Oc1nc(Cl)n(C(C)C)n1 | inactive
CC1(C)CON(Cc2ccccc2Cl)C1=O | inactive
CSC(=O)c1c(C(F)F)nc(C(F)(F)F)c(C(=O)SC)c1CC(C)C | inactive
CCN(CC)c1nc(C)cc(OP(=S)(OC)OC)n1 | inactive
CC1(C)C(C=C(Cl)Cl)C1C(=O)OC(C#N)c1cccc(Oc2ccccc2)c1 (stereo unspecified) | inactive
Cc1cc(C)nc(Nc2ccccc2)n1 | inactive
CC(C)(C)C(=O)C(Oc1ccc(Cl)cc1)n1cncn1 (stereo unspecified) | inactive
CNC(=O)Oc1cccc2ccccc12 | inactive
O=P(O)(O)CCCl | inactive
Nc1c(Cl)c(F)nc(OCC(=O)O)c1Cl | inactive
